# High-throughput results (PubChem BioAssay)
# Phagocytosis inh – blocks phagocytosis by macrophages | inhibition, % at 5 µM | J774A.1 macrophage IgG-bead phagocytosis, imaging | 110,000 compounds, 0.07% hits | AID 1029;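 active = inhibition above the mean of the plate negative controls plus 5 SD, cut at about 13% in these data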;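 note: phagocytic index as fraction of beads internalized from green versus red external bead signal; plate controls were DMSO negative control for no effect and cytochalasin-D positive control for full effect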
# Pyk2 oligo antag – antagonists of human Pyk2 oligomerization. z-score (the deposit names both 25 µM and 10 µM). 99,000 compounds, 0.83% hits. Q293 cells, Pyk2 FERM NanoBiT luminescence; stronger effect = lower value. Q14289;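 active = Z-score of -3 or lower, scaled per plate to the spread of control and sample wells; inactive = z-score above -3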;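 note: negative z-score means lost luminescence so less FERM oligomerization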
# IL1B cytotox – toxic to HUVEC cells under IL-1B stimulation; HUVEC cell count loss, Hoechst imaging, IL-1B stimulated; 94,000 compounds, 0.41% hits; cell count reduction, % at 2 µM;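 active = cell count reduction more than 3 SD above the screen-wide mean, cut at about 70% in these data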;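 note: normalized per plate to untreated control cells as the no-loss baseline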
# IL1B NFkB inh – blocks IL-1B driven NFkB nuclear translocation in HUVEC cells. HUVEC IL-1B NFkB p65 nuclear translocation imaging. inhibition, % at 2 µM. 94,000 compounds, 0.43% hits. AID 796;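 active = inhibition above about 30% together with a positive call from visual inspection of the well image, limit read from the data; inconclusive = inhibition above a set limit but visual check negative; inactive = inhibition not above a set limit, visual check negative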;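 note: nuclear over cytoplasmic p65 intensity ratio measured by imaging; 0% = IL-1B stimulated DMSO wells and 100% = unstimulated DMSO wells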
# NFkB transloc pot – enhances IL-1B driven NFkB nuclear translocation | activation, % at 2 µM | HUVEC IL-1B NFkB p65 nuclear translocation imaging | 94,000 compounds, 0.3% hits | AID 819;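 active = activation above 40%, about the mean plus 3 SD, also judged a hit on visual image review; inconclusive = activation above 40% but not a hit on visual review; inactive = activation not above 40% and no visual hit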;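 note: percent activation is computed from the nuclear over cytoplasmic p65 intensity ratio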
# Starred values were filed as active, the others as inactive; ? = inconclusive; · = not tested or not shown. Most compounds without a hit are left out; they make up all but 1.4% or so of the library.
SMILES,Phagocytosis inh,Pyk2 oligo antag,IL1B cytotox,IL1B NFkB inh,NFkB transloc pot
Cc1nn(-c2cc(N3CCNCC3)ccc2[N+](=O)[O-])c(=O)c2ccccc12,·,-0.28,-28,-15,15
COc1cc(OC)cc(C(C(=O)NC2CCCCC2)N(C(=O)c2ccno2)c2ccccc2)c1 (stereo not drawn),·,-3.6*,-6,6,-6
O=C(Nc1ccccc1N1CCN(C(=O)c2ccc(Cl)cc2)CC1)c1ccc2c(c1)OCO2,1,-3.2*,-54,-4,3
CSc1sc2ccccc2[n+]1CCCS(=O)(=O)[O-],-3,-0.2,21,5,-5
CCSc1nc2ccccc2n1C(=O)/C=C\c1ccc(OC)c(OC)c1,·,-1.2,-10,90*,-90
Cc1ccc(OCC(=O)Nc2sc3c(c2C#N)CCC3)cc1C,·,0.5,-10,1,-1
Cc1ccc(NC2=C/C(=N/S(=O)(=O)c3cccs3)c3ccccc3C2=O)cc1C,2,·,·,·,·
CCOC(=O)C1CCN(C(=O)CNC(=O)OC(C)(C)C)CC1,-3,0.21,-13,10,-10
Cc1ccc(CNC(=O)CN2CCC(C(N)=O)CC2)cc1,0,0.79,1,10,-10
CCOC(=O)c1c(N)nn(C(C)=O)c1-c1ccccc1,-1,2.2,-11,6,-6
COC(=O)c1ccc2c(=O)n(CCCCCC(=O)NCc3ccccc3)c(=O)[nH]c2c1,0,2.6,-35,-14,14
CCN1/C(=C2\C(=O)N(C)C(=S)N2C)C=Cc2ccccc21,-5,·,·,·,·
CCc1c(C#N)c(SCCC(=O)Nc2ccc(OC)cc2)nc2c1C(=O)CC(C)(C)C2,0,-3.1*,13,18,-18
CC(C)CC(=O)Nc1ccc(Oc2ccc(NC(=O)CC(C)C)cc2)cc1,·,0.48,-59,-19,19
CSC1=C(C#N)C(c2ccc(Cl)cc2)C2=C(CC(C)(C)CC2=O)N1 (stereo not drawn),0,-3.1*,·,·,·
COC(=O)C1=C(C)NC2=C(C(=O)CC(C)(C)C2)C1c1cn(Cc2ccc(Br)cc2)nc1-c1ccccc1 (stereo not drawn),·,-3.3*,31,6,-6
Nn1c(-c2ccccc2Cl)nnc1-c1ccccc1Cl,·,-0.45,24,-2,2
Cc1cc(S(=O)(=O)Nc2ccc(F)cc2)c(C)s1,-1,-0.81,89*,12,-12
COc1cc(C(O)P(=O)(OCC(C)C)OCC(C)C)cc(OC)c1OC (stereo not drawn),·,0.34,-18,2,-2
Cc1cc(C)nc(SCNC(=O)c2ccc(Cl)cc2)n1,0,0.69,-35,-22,22
Cc1cc(C(=O)OCn2nnc3ccccc3c2=O)c(C)n1-c1ccccc1,3,-3.7*,-1,-8,8
N#Cc1c(SCC(N)=O)nc2c(c1-c1ccc(OCc3ccccc3)cc1)CCCC2,·,·,86*,-3,3
Cc1cc(N2CC(C(=O)NCc3cccs3)CC2=O)ccc1C(C)C (stereo not drawn),1,-0.52,-79,46*,-46
C/C(N)=C(/C#N)C(=O)COC(=O)c1cc(S(=O)(=O)N2CCCCC2)ccc1C,0,-0.68,-3,-2,2
O=C(OCn1ncc(Cl)c(Cl)c1=O)c1ccc(C(F)(F)F)cc1,·,1.2,2,41*,-41
SMILES,Phagocytosis inh,Pyk2 oligo antag,IL1B cytotox,IL1B NFkB inh,NFkB transloc pot
CCOC(=O)c1nn(-c2ccc(F)cc2)c(-c2ccccc2)c1C(=O)c1ccccc1,·,-3.1*,15,-12,12
CCOC(=O)c1ccc(NC(=O)Cn2ncc(Cl)c(Cl)c2=O)cc1,-2,·,·,·,·
Cc1nc2nc(SCC(N)=O)[nH]c2cc1Br,2,-0.27,-28,-13,13
CCOC(=O)C1CCN(C(=O)c2ccc(Cl)c(Cl)c2)CC1,0,0.45,94*,99*,-99
COc1ccc2nc(SCC(=O)N3CCN(c4ccccc4F)CC3)c(C#N)cc2c1,·,·,1,46*,-46
CC1CCN(S(=O)(=O)c2csc(C(=O)Nc3ccccc3)c2)CC1,-2,-1.2,-43,-21,21
Cc1[nH]nc2c1C(c1cccnc1)N(c1ccc(Br)cc1)C2=O (stereo not drawn),·,-4*,4,-9,9
COCc1[nH]nc2c1C(c1ccccc1Cl)C(C#N)=C(N)O2 (stereo not drawn),0,1,88*,12,-12
c1ccc(-c2cc3c(ccc4nonc43)nn2)cc1,-3,-0.32,27,-57,57*
O=C1CCNc2cc3ccccc3cc21,-1,-0.93,-42,2,-2
CCCCCCCCC(=O)NC(NC(=S)N1CCOCC1)C(Cl)(Cl)Cl (stereo not drawn),·,-0.04,-37,-41,41*
O=c1[nH]cc(COCc2ccccc2)c(=O)[nH]1,2,0.41,4,1,-1
O=C(Nc1ccc2c(c1)OCO2)c1c(F)cccc1F,4,0.03,6,-23,23
CCn1c(CNc2nc3ccccc3n2C(C)C)nc2ccccc21,0,1.4,-9,62*,-62
CC(C)Nc1cc(N2CCCC2)ccc1[N+](=O)[O-],7,-3*,-19,3,-3
CC(=O)N1CCc2cc(S(=O)(=O)NC(CC(C)C)C(=O)N3CCn4c3nc3ccccc34)ccc21 (stereo not drawn),0,-3.7*,-53,-17,17
O=C(CC(=O)c1cc(Cl)ccc1O)c1ccccc1,-1,-1.4,89*,-11,11
COc1ccc(C2CC(c3cccs3)=Nc3ccccc3S2)cc1 (stereo not drawn),·,-0.27,9,-43,43*
CCC(C)NS(=O)(=O)c1ccc(OCC(=O)NCc2cccnc2)cc1 (stereo not drawn),1,0.48,80*,98*,-98
O=C(COC(=O)c1ccccc1C(=O)c1ccc(Cl)c([N+](=O)[O-])c1)NC1CCCCCC1,2,-0.93,47,83*,-83
COc1cc(C2c3c(-c4cc(Cl)c(C)cc4O)n[nH]c3C(=O)N2Cc2cccnc2)ccc1O (stereo not drawn),0,-4.8*,-12,-7,7
CCC(C)[C@H](NC(=O)NC1CCN(Cc2ccccc2)CC1)C(=O)OC (stereo partly drawn),-1,0.77,6,-11,11
CCOC(=O)N1CCC(N2C(=O)c3ccccc3C2Nc2cc(C(=O)OC)cc(C(=O)OC)c2)CC1 (stereo not drawn),0,·,10,-42,42*
O=C(c1ccc(C(=O)N2CCCc3ccccc32)s1)N1CCCc2ccccc21,·,-3.3*,4,7,-7
CCS(=O)(=O)N1CCC(C(=O)NCCc2ccc(OC)c(OC)c2)CC1,-3,2.4,-11,-40,?
CCOc1ccc2nc(NC(=O)CSc3nc4c(c(=O)n(C)c(=O)n4C)n3C(C)C)sc2c1,-2,-1.5,·,·,·
CC1CN(CCOc2ccccc2-c2ccccc2)CC(C)O1 (stereo not drawn),-3,·,·,·,·
COc1cc(/C=C/C(=O)c2c(O)ccc3c(C)cc(=O)oc23)ccc1O,0,-3*,-2,-9,9
C#CC(=O)N(c1cc(OC)ccc1OC)C(C(=O)NC1CCCC1)c1cccs1 (stereo not drawn),73*,-2.5,43,-9,9
Cc1ccc(C(=O)c2c(C)oc3c2C(=O)C(=O)c2ccccc2-3)cc1,·,-3.8*,-2,-10,10
